Measured values as given in PubChem BioAssay (EPA / NIEHS).
Values joined by “and” are separate entries in the source; they are usually repeats but may differ in a detail not shown here. Equal entries are not always repeated. Records with an inconclusive call do not appear. Active and inactive are the calls of the source. How the source made its calls, unless noted: active means hit-call score of the fitted dose curve at least 0.9, where 1 is the maximum; inactive means score below 0.9.

Tests used:
[1] = biological target: Nuclear respiratory factor 1 (Homo sapiens) (UniProt Q16656); experiment: ATG_NRF1_CIS: Attagene CIS-FACTORIAL HepG2 Assay for human Nuclear Respiratory Factor 1 (NRF1) Orphan Gene (AID 2282987); conditions: HepG2 NRF1 cis-element reporter, Attagene multiplex; actives raise or lower the signal
Nuclear respiratory factor 1 (Homo sapiens), sequence (Q16656 whole entry, looked up, the tested form may be a part): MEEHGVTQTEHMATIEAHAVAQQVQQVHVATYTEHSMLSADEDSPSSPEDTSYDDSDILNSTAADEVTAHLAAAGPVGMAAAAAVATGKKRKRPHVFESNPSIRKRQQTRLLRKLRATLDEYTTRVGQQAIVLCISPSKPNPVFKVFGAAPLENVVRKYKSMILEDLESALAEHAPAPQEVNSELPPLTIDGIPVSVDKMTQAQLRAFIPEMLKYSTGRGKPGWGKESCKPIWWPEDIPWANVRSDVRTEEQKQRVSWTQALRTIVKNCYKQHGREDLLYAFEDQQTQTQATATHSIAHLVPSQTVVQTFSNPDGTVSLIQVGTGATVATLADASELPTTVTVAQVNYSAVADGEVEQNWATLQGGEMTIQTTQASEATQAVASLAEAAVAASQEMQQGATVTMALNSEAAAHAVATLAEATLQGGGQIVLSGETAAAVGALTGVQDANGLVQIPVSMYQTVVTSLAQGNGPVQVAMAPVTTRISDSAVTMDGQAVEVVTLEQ
Procedure, shortened: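 Fluorescence intensity of labelled reporter cDNA fragments, resolved by capillary electrophoresis, served as readout for NRF1 cis-element activity. Transiently transfected HepG2 cells were dosed for 24 hours; activity in either direction was fitted against DMSO negative control.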

[2] = ATG_NFI_CIS: Attagene CIS-FACTORIAL HepG2 Assay for human Nuclear Factor I (NFI) (AID 2282989); conditions: HepG2 cis-regulatory reporter, NFI response element transcription; actives raise or lower the signal
Procedure, shortened: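 Reporter transcription driven by endogenous transcription factors in HepG2 cells; 24 h treatment. Quantitation by labelled RT-PCR fragments on capillary electrophoresis, gain- or loss-of-signal relative to DMSO.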

[3] = biological target: Myc proto-oncogene protein (Homo sapiens) (UniProt P01106); experiment: ATG_Myc_CIS: Attagene CIS-FACTORIAL HepG2 Assay for human Myelocytomatosis (Myc) Proto-Oncogene Transcription Factor (AID 2282990); conditions: HepG2, Attagene cis-reporter transcription factor activity; actives raise or lower the signal
Myc proto-oncogene protein (Homo sapiens), sequence (P01106 whole entry, looked up): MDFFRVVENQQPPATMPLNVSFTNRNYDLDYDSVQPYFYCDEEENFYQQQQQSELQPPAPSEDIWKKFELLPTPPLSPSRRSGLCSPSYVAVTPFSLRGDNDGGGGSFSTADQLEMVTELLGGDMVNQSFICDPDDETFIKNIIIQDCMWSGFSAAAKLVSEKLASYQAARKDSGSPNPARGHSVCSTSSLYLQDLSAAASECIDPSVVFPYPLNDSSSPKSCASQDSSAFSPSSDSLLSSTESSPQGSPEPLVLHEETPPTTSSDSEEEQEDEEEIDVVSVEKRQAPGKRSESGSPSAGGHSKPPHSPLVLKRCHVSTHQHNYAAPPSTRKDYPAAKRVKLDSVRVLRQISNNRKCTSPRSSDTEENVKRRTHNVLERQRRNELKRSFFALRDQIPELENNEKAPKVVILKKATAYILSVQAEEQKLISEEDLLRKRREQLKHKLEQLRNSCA
Procedure, shortened: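 Transiently transfected HepG2 cells bearing cis-promoter reporter units for endogenous transcription factors; 24 h exposure. Reporter mRNA measured by RT-PCR, 6-FAM primer extension, HpaI cut and capillary electrophoresis; bidirectional fit relative to DMSO.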

[4] = ATG_NF_kB_CIS: Attagene CIS-FACTORIAL HepG2 Assay for human Nuclear Factor Kappa B (NF-kB) (AID 2282991); conditions: HepG2 Attagene cis-factorial NF-kB reporter mRNA; actives raise or lower the signal
Procedure, shortened: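 Endogenous transcription factor activity in HepG2 was captured via cis-regulated reporter constructs; after 24 h dosing, reporter mRNA was reverse-transcribed, amplified, fluorescently labelled and sized by capillary electrophoresis, with activity fitted bidirectionally relative to DMSO.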

[5] = ATG_NRF2_ARE_CIS: Attagene CIS-FACTORIAL HepG2 Assay for human Nuclear Factor Erythroid 2 Related Factor 2 (NFR2) response to Antioxidant Response Elements (ARE) (AID 2282992); conditions: HepG2 Attagene ARE/NRF2 reporter, transcription factor activity; actives raise or lower the signal;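 on AC50: reporter mRNA level measured by RT-PCR and capillary electrophoresis fluorescence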
Procedure, shortened: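 Readout: reporter mRNA quantified by RT-PCR plus FAM-labelled primer extension, HpaI digestion and capillary electrophoresis, 24 h after dosing transfected HepG2 cells. Gain or loss of signal is fitted bidirectionally against DMSO baseline.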

[6] = BSK_3C_uPAR: BioMAP Diversity Plus: 3C Assay for Urokinase-type plasminogen activator receptor (uPAR) Biomarker Activity (AID 2282998); conditions: BioMAP 3C HUVEC, uPAR biomarker ELISA; actives raise or lower the signal
Procedure, shortened: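 Readout: ELISA for surface uPAR. System: human umbilical vein endothelial primary cells, 24 h after chemical exposure. Analysis: bidirectional fit, DMSO baseline.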

[7] = BSK_4H_Eotaxin3: BioMAP Diversity Plus: 4H Assay for Eotaxin 3 Biomarker Activity (AID 2283000); conditions: primary human endothelial cells (HUVEC); actives raise or lower the signal
Procedure, shortened: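 Eotaxin-3 (CCL26) levels were measured by ELISA in HUVEC primary cultures 24 h post-dosing. Gain or loss of signal was fitted in both directions, with DMSO serving as baseline and negative control.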

[8] = biological target: human Peroxisome Proliferator-activated Receptor alpha (PPARa), PPARA (gene 5465) (UniProt Q07869); experiment: ATG_PPARa_TRANS: Attagene TRANS-FACTORIAL HepG2 Assay for human Peroxisome Proliferator-activated Receptor alpha (PPARa) (AID 2283001; active means hit-call score of the fitted dose curve at least 0.9, where 1 is the maximum)
human Peroxisome Proliferator-activated Receptor alpha (PPARa), PPARA (gene 5465), sequence (Q07869 whole entry, looked up): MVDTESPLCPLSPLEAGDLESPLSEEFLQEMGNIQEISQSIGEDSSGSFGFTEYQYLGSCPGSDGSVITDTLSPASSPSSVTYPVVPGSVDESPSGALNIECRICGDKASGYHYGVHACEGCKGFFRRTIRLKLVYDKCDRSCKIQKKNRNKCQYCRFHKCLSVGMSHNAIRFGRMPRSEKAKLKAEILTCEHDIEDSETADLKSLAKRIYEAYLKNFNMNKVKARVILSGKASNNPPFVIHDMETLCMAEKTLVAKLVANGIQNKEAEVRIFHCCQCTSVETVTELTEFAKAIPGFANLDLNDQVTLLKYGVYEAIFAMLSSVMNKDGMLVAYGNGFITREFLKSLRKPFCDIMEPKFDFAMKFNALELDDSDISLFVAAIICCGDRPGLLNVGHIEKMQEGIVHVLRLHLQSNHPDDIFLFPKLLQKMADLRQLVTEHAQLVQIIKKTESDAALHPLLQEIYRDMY
Procedure, shortened: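 HepG2, transient MRTU transfection, 24 h treatment. RT-PCR → FAM labelling → capillary electrophoresis. Fit vs DMSO, positive direction.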

[9] = read-out: Intercellular Adhesion Molecule 1 (ICAM1), ICAM1 (gene 3383); experiment: BSK_3C_ICAM1: BioMAP Diversity Plus: 3C Assay for Intercellular Adhesion Molecule 1 (ICAM1) Biomarker Activity (AID 2283003); conditions: primary human endothelial cells (HUVEC); actives raise or lower the signal
Procedure, shortened: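 ELISA readout of ICAM1 in human umbilical vein endothelial cells in the 3C system, taken 24 h post-dose. Gain or loss of signal versus DMSO was fitted in both directions, with SRB total-protein staining run in parallel.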

[10] = BSK_3C_Proliferation: Cell Proliferation Assessment in the BioMAP Diversity Plus: 3C Assay (AID 2283006); conditions: primary human endothelial cells (HUVEC);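 on AC50: potency may reflect either rise or fall in cell number versus DMSO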
Procedure, shortened: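 Proliferation as total protein: sulforhodamine B (0.1%) stain of TCA-fixed subconfluent human umbilical vein endothelial cells, absorbance 560 nm, 48 h after dosing. Activity fitted in both directions against DMSO baseline.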

[11] = biological target: Peroxisome proliferator-activated receptor gamma (Homo sapiens) (UniProt P37231); experiment: ATG_PPARg_TRANS: Attagene TRANS-FACTORIAL HepG2 Assay for human Peroxisome Proliferator-activated Receptor-gamma (PPARg) (AID 2283007; active means hit-call score of the fitted dose curve at least 0.9, where 1 is the maximum)
Peroxisome proliferator-activated receptor gamma (Homo sapiens), sequence (P37231 whole entry, looked up, the tested form may be a part): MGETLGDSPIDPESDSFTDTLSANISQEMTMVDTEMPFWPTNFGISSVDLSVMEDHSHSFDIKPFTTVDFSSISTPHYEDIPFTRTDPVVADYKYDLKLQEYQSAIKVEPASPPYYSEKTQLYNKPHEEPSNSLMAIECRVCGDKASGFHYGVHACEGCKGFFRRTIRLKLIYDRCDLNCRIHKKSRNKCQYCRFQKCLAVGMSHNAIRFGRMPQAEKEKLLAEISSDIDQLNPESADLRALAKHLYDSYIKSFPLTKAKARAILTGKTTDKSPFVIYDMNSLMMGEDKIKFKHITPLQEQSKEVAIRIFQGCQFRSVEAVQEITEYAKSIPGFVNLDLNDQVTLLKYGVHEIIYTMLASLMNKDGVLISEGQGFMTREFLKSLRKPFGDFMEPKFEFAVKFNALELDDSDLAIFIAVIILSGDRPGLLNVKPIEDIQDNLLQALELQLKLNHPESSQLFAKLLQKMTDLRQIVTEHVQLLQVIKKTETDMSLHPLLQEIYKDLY
Procedure, shortened: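 A TRANS-format multiplexed reporter assay measures activity of an exogenous chimeric NR-Gal4 protein in HepG2 cells. After 24 h of chemical exposure, reporter transcripts are amplified, fluorescently labelled and sized by capillary electrophoresis, with gain of signal scored against DMSO.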

[12] = biological target: Nuclear receptor subfamily 1 group I member 2 (Homo sapiens) (UniProt O75469); experiment: ATG_PXR_TRANS: Attagene TRANS-FACTORIAL HepG2 Assay for human Pregnane X Receptor (PXR) (AID 2283008; active means hit-call score of the fitted dose curve at least 0.9, where 1 is the maximum)
Nuclear receptor subfamily 1 group I member 2 (Homo sapiens), sequence (O75469 whole entry, looked up, the tested form may be a part): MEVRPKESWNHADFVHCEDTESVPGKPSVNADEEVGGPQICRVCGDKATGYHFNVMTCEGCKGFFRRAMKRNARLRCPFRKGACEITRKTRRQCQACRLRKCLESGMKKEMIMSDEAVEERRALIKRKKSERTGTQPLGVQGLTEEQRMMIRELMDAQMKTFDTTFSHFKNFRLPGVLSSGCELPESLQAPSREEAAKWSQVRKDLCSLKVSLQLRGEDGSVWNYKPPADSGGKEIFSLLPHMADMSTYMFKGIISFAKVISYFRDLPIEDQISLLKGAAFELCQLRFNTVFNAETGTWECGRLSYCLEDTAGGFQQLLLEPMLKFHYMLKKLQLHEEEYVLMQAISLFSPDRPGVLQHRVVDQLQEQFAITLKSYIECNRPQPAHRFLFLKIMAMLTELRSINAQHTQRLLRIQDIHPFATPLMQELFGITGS
Procedure, shortened: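 Trans-factorial format: exogenous NR-Gal4 fusion activity, not endogenous factor, in transfected human HepG2 liver cells. After 24 h dosing, RNA isolated, reverse-transcribed, amplified and resolved by capillary electrophoresis; induction scored versus DMSO.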

[13] = biological target: human Peroxisome Proliferator-activated Receptor delta (PPARd), PPARD (gene 5467) (UniProt Q03181); experiment: ATG_PPARd_TRANS: Attagene TRANS-FACTORIAL HepG2 Assay for human Peroxisome Proliferator-activated Receptor delta (PPARd) (AID 2283002; active means hit-call score of the fitted dose curve at least 0.9, where 1 is the maximum)
human Peroxisome Proliferator-activated Receptor delta (PPARd), PPARD (gene 5467), sequence (Q03181 whole entry, looked up, the tested form may be a part): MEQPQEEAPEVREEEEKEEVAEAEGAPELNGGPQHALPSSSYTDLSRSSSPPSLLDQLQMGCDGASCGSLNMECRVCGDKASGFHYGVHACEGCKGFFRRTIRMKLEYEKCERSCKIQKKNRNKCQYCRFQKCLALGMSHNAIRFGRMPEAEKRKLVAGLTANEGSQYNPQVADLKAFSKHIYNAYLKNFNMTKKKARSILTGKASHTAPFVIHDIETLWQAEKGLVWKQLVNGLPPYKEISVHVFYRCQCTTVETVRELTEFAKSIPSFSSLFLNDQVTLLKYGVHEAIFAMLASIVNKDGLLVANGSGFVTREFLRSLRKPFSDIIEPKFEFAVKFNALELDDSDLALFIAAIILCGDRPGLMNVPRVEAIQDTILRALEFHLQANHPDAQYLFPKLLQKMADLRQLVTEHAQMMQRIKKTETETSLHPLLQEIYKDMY
Procedure, shortened: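 HepG2 cells transiently transfected with GAL4-UAS multiplexed reporter units driven by exogenous chimeric NR-GAL4 proteins; 24 h compound exposure. Reporter mRNA measured by RT-PCR, 6-FAM primer extension, HpaI digestion and capillary electrophoresis; gain of signal fitted relative to DMSO.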

[14] = biological target: human Retinoic Acid Receptor beta (RARb), RARB (gene 5915) (UniProt P10826); experiment: ATG_RARb_TRANS: Attagene TRANS-FACTORIAL HepG2 Assay for human Retinoic Acid Receptor beta (AID 2283004; active means hit-call score of the fitted dose curve at least 0.9, where 1 is the maximum)
human Retinoic Acid Receptor beta (RARb), RARB (gene 5915), sequence (P10826 whole entry, looked up, the tested form may be a part): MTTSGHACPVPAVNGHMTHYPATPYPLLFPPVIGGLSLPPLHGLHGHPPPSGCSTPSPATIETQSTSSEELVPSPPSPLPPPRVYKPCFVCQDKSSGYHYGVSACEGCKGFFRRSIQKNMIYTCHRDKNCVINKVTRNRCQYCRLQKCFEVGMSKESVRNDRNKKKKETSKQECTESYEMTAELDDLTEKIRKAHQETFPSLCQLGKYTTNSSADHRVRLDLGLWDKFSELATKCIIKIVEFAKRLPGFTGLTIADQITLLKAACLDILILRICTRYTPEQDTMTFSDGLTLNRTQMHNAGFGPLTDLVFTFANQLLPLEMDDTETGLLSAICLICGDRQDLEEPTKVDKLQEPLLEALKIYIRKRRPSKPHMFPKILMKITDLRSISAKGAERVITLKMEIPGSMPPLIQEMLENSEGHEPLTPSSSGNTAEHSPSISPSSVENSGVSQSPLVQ
Procedure, shortened: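 HepG2 cells were transiently transfected with GAL4-UAS reporter units that report activity of exogenous chimeric NR-Gal4 proteins, then exposed to compound for 24 h. Reporter mRNA was quantified by RT-PCR with capillary electrophoresis fluorescence, as gain of signal over DMSO.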

[15] = biological target: human Retinoic Acid Receptor gamma (RARg), RARG (gene 5916) (UniProt P13631); experiment: ATG_RARg_TRANS: Attagene TRANS-FACTORIAL HepG2 Assay for human Retinoic Acid Receptor gamma (RARg) (AID 2283009; active means hit-call score of the fitted dose curve at least 0.9, where 1 is the maximum)
human Retinoic Acid Receptor gamma (RARg), RARG (gene 5916), sequence (P13631 whole entry, looked up, the tested form may be a part): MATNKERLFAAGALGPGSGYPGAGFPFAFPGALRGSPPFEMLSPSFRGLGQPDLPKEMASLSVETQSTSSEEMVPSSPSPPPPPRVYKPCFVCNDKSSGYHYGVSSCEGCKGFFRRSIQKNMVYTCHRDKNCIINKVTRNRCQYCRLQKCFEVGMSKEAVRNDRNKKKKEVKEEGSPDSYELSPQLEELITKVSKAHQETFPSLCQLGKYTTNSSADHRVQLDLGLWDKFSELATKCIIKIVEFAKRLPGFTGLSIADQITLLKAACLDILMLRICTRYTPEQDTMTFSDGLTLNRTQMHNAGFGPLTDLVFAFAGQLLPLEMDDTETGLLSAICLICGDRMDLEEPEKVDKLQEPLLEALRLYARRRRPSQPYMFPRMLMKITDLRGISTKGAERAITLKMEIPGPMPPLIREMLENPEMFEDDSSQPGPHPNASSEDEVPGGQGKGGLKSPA
Procedure, shortened: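 Transactivation of exogenous RARg-Gal4 fusion measured as reporter transcript induction after 24 h in transfected HepG2 cells. RNA reverse-transcribed, amplified, fluorescently labeled and resolved by capillary electrophoresis; increase relative to DMSO.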

[16] = biological target: Cellular tumor antigen p53 (Homo sapiens) (UniProt P04637); experiment: ATG_p53_CIS: Attagene CIS-FACTORIAL HepG2 Assay for human p53 Transcription Factor (AID 2282994); conditions: HepG2 p53 cis-element reporter, Attagene mRNA; actives raise or lower the signal
Cellular tumor antigen p53 (Homo sapiens), sequence (P04637 whole entry, looked up): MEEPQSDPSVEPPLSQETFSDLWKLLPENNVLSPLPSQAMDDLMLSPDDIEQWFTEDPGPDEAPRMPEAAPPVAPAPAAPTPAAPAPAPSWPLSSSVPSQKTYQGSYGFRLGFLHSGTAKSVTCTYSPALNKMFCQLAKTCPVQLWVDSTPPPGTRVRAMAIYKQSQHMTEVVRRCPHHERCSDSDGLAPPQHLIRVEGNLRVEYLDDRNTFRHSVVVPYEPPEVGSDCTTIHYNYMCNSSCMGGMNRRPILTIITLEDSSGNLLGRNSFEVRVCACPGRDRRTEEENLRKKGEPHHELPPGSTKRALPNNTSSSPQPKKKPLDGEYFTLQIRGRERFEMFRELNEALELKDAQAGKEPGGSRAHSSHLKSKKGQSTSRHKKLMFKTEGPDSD
Procedure, shortened: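 Read-out: reporter mRNA by RT-PCR plus capillary electrophoresis with fluorescence detection. Human HepG2 liver cells carried transfected multi-reporter cis-element constructs, dosed 24 h. Gain or loss of signal fitted bidirectionally against DMSO control.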

[17] = biological target: Retinoic acid receptor alpha (Homo sapiens) (UniProt P10276); experiment: ATG_RARa_TRANS: Attagene TRANS-FACTORIAL HepG2 Assay for human Retinoic Acid Receptor alpha (RARa) (AID 2283005; active means hit-call score of the fitted dose curve at least 0.9, where 1 is the maximum)
Retinoic acid receptor alpha (Homo sapiens), sequence (P10276 whole entry, looked up, the tested form may be a part): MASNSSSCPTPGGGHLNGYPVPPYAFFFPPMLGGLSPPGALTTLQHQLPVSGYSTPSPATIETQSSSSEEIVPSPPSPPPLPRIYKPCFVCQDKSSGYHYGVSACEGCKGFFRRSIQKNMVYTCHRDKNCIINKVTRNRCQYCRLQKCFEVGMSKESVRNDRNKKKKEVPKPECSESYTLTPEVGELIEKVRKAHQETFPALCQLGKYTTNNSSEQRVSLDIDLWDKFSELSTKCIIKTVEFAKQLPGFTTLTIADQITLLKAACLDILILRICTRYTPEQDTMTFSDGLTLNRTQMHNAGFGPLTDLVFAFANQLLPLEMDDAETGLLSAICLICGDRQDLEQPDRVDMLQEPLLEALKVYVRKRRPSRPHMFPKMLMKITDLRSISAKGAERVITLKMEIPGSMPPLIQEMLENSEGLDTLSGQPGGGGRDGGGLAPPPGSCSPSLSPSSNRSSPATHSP
Procedure, shortened: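 HepG2 transiently transfected with multiplex GAL4-UAS reporter units including a human RARa–GAL4 chimera; 24 h compound exposure. Reporter mRNA quantified by RT-PCR, 6-FAM labeling and capillary electrophoresis; gain of signal versus DMSO.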

[18] = ATG_Oct_MLP_CIS: Attagene CIS-FACTORIAL HepG2 Assay for human Octamer-Binding Transcription Factor (Oct) (AID 2282993); conditions: HepG2 Attagene cis-factorial Oct reporter, mRNA; actives raise or lower the signal
Procedure, shortened: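 Transfected HepG2 cells, 24 h treatment. Reporter mRNA quantified by RT-PCR–capillary electrophoresis; bidirectional fitting against DMSO.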

[19] = BSK_3C_TissueFactor: BioMAP Diversity Plus: 3C Assay for Tissue Factor Biomarker Activity (AID 2282997); conditions: BioMAP 3C HUVEC, tissue factor biomarker readout; actives raise or lower the signal
Procedure, shortened: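 Tissue Factor measured by ELISA, 24 h after treatment of primary HUVEC in the BioMAP 3C setting.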

Measured: AC50

N=C(N)C(F)(F)C(F)(F)C(F)(F)C(F)(F)C(F)(F)C(F)(F)C(F)(F)F
inactive: [1] | [3] | [4] | [6] | [8] | [9] | [11] | [12]
active: [2] 271 µM | [5] 125 µM | [7] 36.8 µM and 30 µM | [10] 50.7 µM and 24.7 µM

C=C(C)C(=O)OCC(F)(F)C(F)(F)C(F)(F)C(F)(F)C(F)(F)C(F)(F)C(F)(F)F
not listed: [8] | [16] | [17] | [18] | [19]
inactive: all other assays above

COC(OC(C)=O)c1ccccc1 (stereo not given)
inactive: [1] | [2] | [3] | [4] | [5] | [16] | [13] | [11] | [12]

FC(F)(F)C(F)(F)C(F)(F)CI
not listed: [8] | [10] | [11] | [13] | [15] | [18] | [19]
inactive: all other assays above

C1COCCN1
not listed: [4] | [6] | [7] | [9] | [10] | [11] | [15] | [19]
inactive: all other assays above

CCCCCCOC(=O)c1ccccc1O
active: [19] 48 µM and 38.5 µM | [6] 24.5 µM and 41.1 µM | [7] 37.6 µM and 43.5 µM | [9] 38.6 µM and 47 µM
not listed: [10] | [14] | [15] | [16] | [17] | [18]
inactive: all other assays above

O=C(C=Cc1ccccc1)OCC=Cc1ccccc1
inactive: [1] | [2] | [3] | [16] | [8] | [13]
active: [5] 2.64 µM | [11] 0.641 µM | [12] 23.9 µM
